VDR inhibitor – inhibitors of human vitamin D receptor | Potency, µM, hits mostly inhibitors | P11473 | VDR-SRC2-3 peptide fluorescence polarization, 2 h | 400,000 compounds, 0.93% hits
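Inhibition of the VDR/SRC2-3 peptide interaction is quantified by fluorescence polarization. Compounds (23 nl, pintool) incubate with the reagents for 2 hours at ambient room temperature.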
BAZ2B inh – blocks human BAZ2B; Q9UIF8; 360,000 compounds, 4.4% hits; AlphaScreen BAZ2B-H3K14Ac peptide displacement; Potency, µM (series often up to 114 µM), hits mostly inhibitors; AID 504333; further: nearly all actives have a fitted effect of over 60% in size
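Protein-peptide AlphaScreen: BAZ2B 50 nM, b-H3K14Ac 50 nM, 1x PBS pH 7.4 + 0.01% Tween-20. Preincubation 30 min RT; cpd 30 min RT (top 110 uM); beads 20 min RT, light-protected.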
G9a block – G9a (human) methyltransferase inhibition. Q96KQ7. G9a H3K9 monomethylation, AlphaScreen, 2 h. Potency, µM (doses to about 102 µM), hits mostly inhibitors. 350,000 compounds, 8.8% hits. AID 504332; further: nearly all actives have a fitted effect of over 75% in size
Target sequence (Q96KQ7 913-1193 limits assumed): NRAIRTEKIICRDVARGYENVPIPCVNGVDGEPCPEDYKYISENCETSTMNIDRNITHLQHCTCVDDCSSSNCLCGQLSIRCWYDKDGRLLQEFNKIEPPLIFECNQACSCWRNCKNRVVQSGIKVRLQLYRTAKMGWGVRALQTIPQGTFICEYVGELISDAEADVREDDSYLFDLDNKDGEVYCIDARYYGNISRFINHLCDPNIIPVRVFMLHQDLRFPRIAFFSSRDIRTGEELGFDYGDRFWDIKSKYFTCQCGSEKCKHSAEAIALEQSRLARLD
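Step 1: enzyme (final 20 nM) with compound, 15 min RT. Step 2: substrate peptide 500 nM and SAM 20 uM, 2 h RT. Step 3: anti-H3K9me1 antibody and AlphaScreen beads, 10 min, then plate read.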
JMJD2A Tudor – JMJD2A Tudor domain (human) inhibition; AID 504339; AlphaScreen JMJD2A-Tudor / H3K4me3 peptide binding; 390,000 compounds, 4.4% hits; Potency, µM (doses to about 114 µM), usual class: inhibitors; O75164; further: nearly all actives have a fitted effect of over 50% in size
PLK1 PBD block – blocks phosphopeptide binding to human PLK1 polo-box domain; P53350; AID 720504; 360,000 compounds, 2.8% hits; Plk1 PBD binding of FITC phosphopeptide, fluorescence polarization; Potency, µM, hits mostly inhibitors; further: series mostly up to about 57 µM; nearly all actives have a fitted effect of over 65% in size
HP1b chromo inh – inhibitors of HP1-beta chromodomain binding to methylated histone tails. AlphaScreen HP1-beta / biotin-H3K9me3 peptide binding. 390,000 compounds, 0.56% hits. P83916. AID 540317. Potency, µM (highest dose often 114 µM), most hits filed as inhibitors; further: nearly all actives have a fitted effect of over 70% in size
Target sequence (P83916 whole entry, looked up): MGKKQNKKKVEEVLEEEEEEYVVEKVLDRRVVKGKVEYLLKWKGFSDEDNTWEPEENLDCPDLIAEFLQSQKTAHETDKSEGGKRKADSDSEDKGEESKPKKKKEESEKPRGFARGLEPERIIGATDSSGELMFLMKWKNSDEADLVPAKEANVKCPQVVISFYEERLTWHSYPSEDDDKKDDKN
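Compound inhibition of the preformed complex between 50 nM HP1-beta and 50 nM biotinylated H3K9me3 peptide was read by AlphaScreen. Buffer was PBS pH 7.4 with 0.01% Tween-20. Incubations ran 30 min at room temperature, with 10 ug/mL donor/acceptor beads.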
Of the large screens only hits and unclear results are named; the others gave an inactive call. An excerpt weighted towards active compounds, which were near 11% of everything screened. The call rests on the fitted dose curve; in most records, active means well fitted curve in the direction sought with a large enough effect; inconclusive means small, poorly fitted or top-dose-only effect, or another doubt; inactive means no such curve, though single readings can be large; an effect the other way counts as inactive or inconclusive.

O=C(c1ccc2c(c1)OCCO2)N1CCCCC1	none
CC(=O)NC(C(=O)c1ccccc1)C(=O)c1ccccc1	G9a block 50µM
Cc1cc(C)nc(SSc2nc(C)cc(C)n2)n1	VDR inhibitor 7.1µM, G9a block 0.4µM, JMJD2A Tudor 10µM, PLK1 PBD block 1.9µM
C[C@@H]1CN([C@H](C)CO)C(=O)CCCn2nncc2CO[C@H]1CN(C)S(=O)(=O)c1ccc(C#N)cc1	none (no result: VDR inhibitor, BAZ2B inh, G9a block, JMJD2A Tudor, HP1b chromo inh)
C/C(CC(=O)Nc1ccc(Cl)cc1Cl)=N\NC(=O)c1cnccn1	none
CCC1=NN2C(=N)/C(=C\c3cccn3-c3ccc(Cl)cc3)C(=O)N=C2S1	BAZ2B inh inconclusive, PLK1 PBD block inconclusive
CCc1c(C(=O)Nc2ccccc2)c(C)[nH]c(=S)c1C#N	G9a block 1.58µM, JMJD2A Tudor 7.08µM, PLK1 PBD block 21.2µM, HP1b chromo inh inconclusive
COc1ccc(CN2CCN(c3ccccc3OC)CC2)c(OC)c1	BAZ2B inh inconclusive, JMJD2A Tudor 20µM
CC1=CC(C)=Nc2ccccc2N1	BAZ2B inh inconclusive, G9a block 40µM
CCc1ccc2oc(C(=O)NC3CCS(=O)(=O)C3)cc(=O)c2c1 (stereo not drawn)	none
Cc1nn(-c2ccccc2)c2c1C1(C(=O)N(C)c3ccccc31)C(C#N)=C(N)O2 (stereo not drawn)	PLK1 PBD block inconclusive
CSc1nnc(C2CCN(CC(=O)Nc3ccccc3N3CCOCC3)CC2)n1C(C)C	none
CCn1c(C)c(C)c2cc(C(=O)NCc3ccc(F)cc3)ccc21	BAZ2B inh inconclusive, JMJD2A Tudor inconclusive (no result: PLK1 PBD block)
CCCS(=O)(=O)c1nc(S(=O)(=O)c2ccc(C)cc2)c(NCc2ccco2)s1	G9a block 40µM
COc1ccc(NCC(=O)N/N=C(\C)c2cc3ccccc3o2)cc1	BAZ2B inh 35.5µM, G9a block 15.8µM, JMJD2A Tudor inconclusive
COc1ccc2c(c1)[nH]c1c(=O)n(/N=C/c3ccc(OC)c(COc4ccccn4)c3)cnc12	JMJD2A Tudor 79µM
Cn1nc(-c2ccccc2F)c2cc(C(=O)NCc3ccccc3Cl)sc21	none (no result: PLK1 PBD block)
COc1ccc(CCCNC(=O)C2Cc3c(-c4ccccc4)ccnc3O2)cc1 (stereo not drawn)	none (no result: VDR inhibitor, BAZ2B inh, G9a block, JMJD2A Tudor, HP1b chromo inh)
Cc1ccc(S(=O)(=O)Nc2nc(C)c(C)s2)cc1	G9a block 22µM
O=C(CN1CCN(c2ccccc2F)CC1)N1CCc2ccccc21	none
Cc1ccc(C(=O)Nc2ccccc2C(=O)N2CCN(c3ccccc3)CC2)cc1	none
O=C(COC(=O)c1ccccc1Cl)NCc1ccco1	JMJD2A Tudor inconclusive (no result: BAZ2B inh, G9a block)
O=C(Cc1ccccc1F)Nc1cccc(S(=O)(=O)N2CCCCC2)c1	none (no result: VDR inhibitor, BAZ2B inh, G9a block, JMJD2A Tudor, HP1b chromo inh)
COc1ccc(NC(=O)Nc2cc(-c3cn4cccnc4n3)ccc2C)cc1	none (no result: PLK1 PBD block)
Cc1cc(OCC(=O)N(Cc2ccc(N(C)C)cc2)C2CCS(=O)(=O)C2)cc(C)c1Cl (stereo not drawn)	BAZ2B inh 10µM, G9a block inconclusive, JMJD2A Tudor 39.8µM (no result: PLK1 PBD block)
COC(=O)[C@@]1(Cc2ccc(F)cc2)[C@H]2c3cc(C(=O)N4CCCC4)n(Cc4ccc(C(F)(F)F)nc4)c3C[C@H]2CN1C(=O)c1ccccc1	BAZ2B inh inconclusive, G9a block 50µM, JMJD2A Tudor inconclusive
Cc1ccc2nsnc2c1N	none (no result: G9a block)
CN(CC(=O)Nc1ccc(N2CCOCC2)cc1)Cc1cc(=O)n2ccsc2n1	G9a block inconclusive
COc1ccc(-n2c(CCC(=O)O)ccc2-c2ccccc2)c(OC)c1	BAZ2B inh inconclusive, G9a block 8.91µM, JMJD2A Tudor inconclusive (no result: PLK1 PBD block)
Cc1ccsc1C(=O)OCC(=O)Nc1cccc(S(=O)(=O)N2CCOCC2)c1	none
COc1cc(CN2CCNC(=O)C2CC(=O)N(C)Cc2cccnc2)cc(OC)c1 (stereo not drawn)	JMJD2A Tudor inconclusive, PLK1 PBD block 15µM
COc1ccc(/C=C2\SC(=S)N(N3C(=O)CCC3=O)C2=O)cc1O	BAZ2B inh inconclusive, G9a block 8.9µM
COc1ccc(N2CC(O)=C(c3nc(-c4ccccc4)cs3)C2=N)cc1	VDR inhibitor inconclusive, PLK1 PBD block 13µM
CCCCn1c(N)c(N(CC(C)C)C(=O)CSC(C)C(=O)Nc2cc(C)on2)c(=O)[nH]c1=O (stereo not drawn)	G9a block 56.2µM
O=C(COc1ccc(Cl)cc1Cl)NCCCn1ccnc1	none
COc1ccc(/C(O)=C2/C(=O)C(=O)N(CCCN(C)C)C2c2cccc(Cl)c2)cc1OC (stereo not drawn)	G9a block inconclusive
O=[N+]([O-])c1ccccc1Nc1c2ccccc2nc2ccccc12	none
CCC(C)NC(=O)Cn1ncc2c([nH]c3ccc(C)cc32)c1=O (stereo not drawn)	none (no result: PLK1 PBD block)
S=c1[nH]ccn1-c1cccc(Cl)c1	G9a block inconclusive, JMJD2A Tudor 7.9µM, PLK1 PBD block inconclusive
CN(C)/C=C1/C(=O)N(c2ccc([N+](=O)[O-])cc2)N=C1c1ccccc1	G9a block inconclusive (no result: VDR inhibitor, JMJD2A Tudor, PLK1 PBD block, HP1b chromo inh)
CCOc1cc(/C=C2\SC(=S)N(Nc3ccccc3)C2=O)ccc1O	BAZ2B inh 20µM, G9a block inconclusive, PLK1 PBD block inconclusive, HP1b chromo inh 50µM
Cc1cccc(CCNC(=O)C2CCN(c3ncnc4c3nc3n4CCCCC3)CC2)c1	none (no result: PLK1 PBD block)
CC(=O)N1CCC2(CC1)CN(C(=O)Nc1cccc(C#N)c1)C2	none (no result: BAZ2B inh, JMJD2A Tudor, PLK1 PBD block, HP1b chromo inh)
Nc1nnc(COc2cccc(C(F)(F)F)c2)s1	none
Cc1ccc2c(c1)NC(=O)c1cccc([N+](=O)[O-])c1CO2	G9a block 50µM (no result: VDR inhibitor, JMJD2A Tudor, PLK1 PBD block, HP1b chromo inh)
CC1CC(C)CN(CCOc2ccc(Br)cc2)C1 (stereo not drawn)	BAZ2B inh inconclusive, G9a block 11µM, JMJD2A Tudor 28µM, HP1b chromo inh inconclusive
CCOc1ccc2nc(NC(=O)c3ccc(OCC4CCCO4)cc3)sc2c1 (stereo not drawn)	G9a block 44.7µM
COC(=O)CCC(=O)OC1(C)C(=O)C=C2C=C(C3CC3)N(CCCOC(C)C)C=C2C1=O (stereo not drawn)	VDR inhibitor inconclusive, PLK1 PBD block 30µM
Cc1ccc(N=Nc2ccc(N)cc2C)c(S(N)(=O)=O)c1	BAZ2B inh 50µM, G9a block 20µM, JMJD2A Tudor 8.9µM, PLK1 PBD block inconclusive, HP1b chromo inh inconclusive
COc1cc(OC)cc(C(=O)NCCN2CCOCC2)c1	BAZ2B inh 50µM, G9a block 8.9µM, JMJD2A Tudor 10µM, HP1b chromo inh inconclusive
[O-][n+]1onc2c1CCC(=N/O)/C2=N\Nc1ccccc1	BAZ2B inh 50µM, G9a block 25µM (no result: VDR inhibitor, JMJD2A Tudor, PLK1 PBD block, HP1b chromo inh)
CC(=O)c1c(CC(=O)O)[nH]n(-c2nc3ccccc3s2)c1=O	VDR inhibitor inconclusive, G9a block inconclusive, JMJD2A Tudor 79µM
